Assay in all cases: NCI-60 one-dose screen, 48 h (100 = growth as untreated, 0 = no growth, -100 = all killed)
What all share (conditions): 10 µM unless noted

Experiment [1] has as its system NCI-H23 lung.
Experiment [2] has as its system NCI-H226 lung.
The test system of experiment [3] is NCI-H322M lung.
In experiment [4] the test system is HOP-62 NSCLC.
Experiment [5] relates to NCI-H460 lung.
Experiment [6] has as its system HOP-92 NSCLC.
The subject of experiment [7] is NCI-H522 lung.
For experiment [8], the system named is A549/ATCC NSCLC.
Experiment [9] concerns 786-0 renal.
For experiment [10], the system named is COLO 205 colon.
Experiment [11] concerns DU-145 prostate.
The subject of experiment [12] is K-562 leukemia.
Experiment [13] relates to MALME-3M melanoma.
For experiment [14], the system named is MDA-MB-231 breast.
Experiment [15] has as its system RXF 393 renal.
Experiment [16] relates to SF-268 CNS.
The subject of experiment [17] is SF-295 CNS.
Experiment [18] has as its system SF-539 CNS.
In experiment [19] the test system is UACC-257 melanoma.
In experiment [20] the test system is M14 melanoma.

Compounds without any hit were thinned out: in the full panel of roughly 83,000, 20% have a hit.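 Note: values are percent growth. 100 is the growth of untreated cells, values between 100 and 0 indicate rising inhibition; between -100 and 0 indicates cell death.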 Values without a mark were called inactive. Activity calls are given as the source filed them. The calls were made as follows: active = growth percent below 10; inactive = the rest.

On to `COc1cc(C(=O)/C=C/c2ccc(OCCCCCC[P+](c3ccccc3)(c3ccccc3)c3ccccc3)cc2)cc(OC)c1OC`, for which the growth in experiment [1] was -63% (active); in experiment [2], -29.2% (active); in [3], -23.1% (active); in experiment [4] it was -62.2% (active); in experiment [5], -73.6% (active); in experiment [6] it was -26.2% (active). Further, the growth was -70.4% (active) in experiment [7]; -1.89% (active) in [8]; -92.4% (active) in experiment [9]; -95.3% (active) in experiment [10]; -1.64% (active) in experiment [11]; 0.54% (active) in [12]. Also, the growth in experiment [13] is -37.9% (active); in experiment [14] it was -15.1% (active); in experiment [15], -47.3% (active); in [16] it was -6.6% (active); in [17], -23.4% (active); in experiment [18], -86.2% (active). Also, the growth in [19] was -21.4% (active); in experiment [20], -55.8% (active).
Turning to `COc1ccc(C2CC(c3ccc(Nc4nc(Nc5ccc(F)cc5)nc(Nc5ccc(Cl)cc5)n4)cc3)=NN2C(C)=O)cc1` (stereo not given), the growth is 91.8% in experiment [1]; 97.7% in [2]; 123% in experiment [3]; 110% in experiment [4]; 102% in experiment [5]; 82.8% in experiment [6]. Besides, the growth was 58.1% in experiment [7]; 90.2% in experiment [8]; 98.9% in [9]; 96.1% in [10]; 122% in experiment [11]; 114% in [12]. The growth in [13] is 88.1%; in experiment [14], 90.9%; in experiment [15] it was 86.6%; in experiment [16], 131%; in experiment [17], 103%; in experiment [18], 101%. In addition, the growth in experiment [19] was 98.5%; in [20], 104%.
Regarding `Cc1ccc2c(-c3cc(-c4ccccc4)nc(N)c3C#N)cc(=O)oc2c1`, the growth was 102% in [1]; 95.9% in experiment [2]; 96.6% in experiment [3]; 88.3% in experiment [4]; 101% in experiment [5]; 92.3% in experiment [6]. The growth in experiment [7] was 68.1%; in experiment [8], 92%; in experiment [9], 92.2%; in [10], 108%; in experiment [11], 107%; in experiment [12], 108%. Besides, the growth was 94.8% in [13]; 101% in [14]; 110% in experiment [15]; 99.1% in experiment [16]; 109% in experiment [17]; 94.7% in experiment [18]. The growth in experiment [19] was 101%; in experiment [20] it was 108%.
Turning to `O=C(CS(=O)c1oc(-c2cccs2)nc1S(=O)(=O)c1ccc(Br)cc1)c1ccccc1` (stereo not given), the growth is 92.6% in [1]; 80.8% in [2]; 97.7% in [3]; 84.6% in experiment [4]; 93.6% in experiment [5]; 76% in [6]. The growth was 81.4% in experiment [7]; 96.6% in [8]; 98.7% in [9]; 106% in experiment [10]; 104% in [11]; 95.3% in [12]. Besides, the growth is 119% in [13]; 105% in experiment [14]; 105% in [15]; 99.2% in [16]; 101% in [17]; 87% in experiment [18]. Also, the figures for the growth in [19] and in experiment [20] were 98.8% and 99.5%, respectively.
On to `O=C(Nc1ccc(-c2nc(-c3cccc(OCCN4CCOCC4)c3)c(-c3ccnc(Br)c3)[nH]2)cc1)c1ccccc1`, for which the growth in [1] was 13.3%; in experiment [2], 52.8%; in experiment [3], 47.4%; in experiment [4], -1.45% (active); in experiment [5] it was 7.26% (active); in [6], 23.2%. For the same molecule, the growth is 40.7% in [7]; 21.9% in experiment [8]; -39.4% (active) in experiment [9]; -25.2% (active) in experiment [10]; 55.6% in experiment [11]; 0.946% (active) in experiment [12]. For the same molecule, the growth in experiment [13] is -21% (active); in experiment [14], 29.2%; in [15], -49.9% (active); in [16] it was 38.9%; in experiment [17], -70.9% (active); in experiment [18] it was -39.8% (active). Further, the growth in [19] was -0.153% (active); in experiment [20], 6.5% (active).
As to `Fc1cc(-c2nnc3n2NC(=Nc2ccc(Cl)cc2)CS3)c(Cl)cc1Cl`, the growth in experiment [1] was 79.3%; in experiment [2], 122%; in experiment [3] it was 100%; in [4], 73.6%; in experiment [5] it was 96.5%; in experiment [6] it was -18.6% (active). The growth is 76.3% in [7]; 87.5% in experiment [8]; 81.9% in [9]; 95.6% in experiment [10]; 97.8% in experiment [11]; 51.5% in experiment [12]. For the same molecule, the growth in [13] is 105%; in [14], 104%; in [15], 89.8%; in [16], 91.7%; in experiment [17], 81.5%; in experiment [18] it was 98.6%. Moreover, the values for the growth in [19] and in experiment [20] were 92.5% and 92.4%, respectively.

Values taken from PubChem BioAssay (NCI).
